Consider 28 compounds from PubChem BioAssay AID873 (PCMD, 2007).

Where “and” joins values, the source holds several entries; their conditions need not be identical. Equal values may be shown once. The campaign covered roughly 210,000 compounds. About 1,300 (0.62%) were called active. The sample holds actives, similar compounds and a random draw of the others, so the mix is not that of the screen.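 The calls were made as follows: active = inhibition of 40% or more; inactive = the rest.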 More than one record can exist for a structure, and the calls need not agree.

Sequence of Kallikrein-5 (Homo sapiens) (Q9Y337 67-293 limits assumed): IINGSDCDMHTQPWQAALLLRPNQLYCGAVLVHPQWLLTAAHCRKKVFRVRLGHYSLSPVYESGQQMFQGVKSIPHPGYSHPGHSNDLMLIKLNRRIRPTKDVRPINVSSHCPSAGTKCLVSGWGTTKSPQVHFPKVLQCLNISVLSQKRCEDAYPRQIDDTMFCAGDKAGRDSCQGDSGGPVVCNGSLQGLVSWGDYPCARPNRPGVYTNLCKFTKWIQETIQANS

This test concerns the target Kallikrein-5 (Homo sapiens) (UniProt Q9Y337). Put plainly: human KLK5 protease inhibitors, primary screen, biochemical, 1536-well (AID 873).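 Also: 0% = enzyme controls without compound and 100% = no-enzyme blanks.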 Conditions: recombinant hK5, fluorogenic AMC substrate cleavage; at 5 µM; stronger effect = higher value.
The inhibition is the drop in the measured response relative to a control, in per cent. Regarding `CCOc1ccc(CN(Cc2ccco2)C(c2cccs2)c2nnnn2C(C)(C)C)cc1` (stereo not drawn), the inhibition is 9.28% (inactive).

As for `S=c1nc2ccccc2c2nc(-c3cccnc3)[nH]n12`, the inhibition was -1% (inactive).

With `N#C/C(=C/c1ccc(-c2ccccc2[N+](=O)[O-])o1)C(=O)NCCN1CCCCC1`, the inhibition is 1.64% (inactive).

As to `CCN1C(=O)/C(=C2/Sc3ccccc3N2CCCS(=O)(=O)O)SC1=S`, the inhibition was -2.57% (inactive) and 43.4% (active).

`COc1ccc(-c2noc(CN(C)S(=O)(=O)c3ccc(C)cc3)n2)cc1`: the inhibition was 1.11% (inactive).

For `C/C(=N/NC(=O)CN1CCN(S(=O)(=O)c2ccc(Br)cc2)CC1)c1ccncc1`, the inhibition is 1.01% (inactive).

For the compound `COc1cccc(NC(=O)C(C)Oc2ccccc2)c1` (stereo not drawn), the inhibition was 15.3% (inactive).

For `COC(=O)c1scc(S(=O)(=O)C(C)(C)C)c1-n1cccc1`, the inhibition is -2.13% (inactive).

With `Cc1ccc(OCC(=O)Nc2nnc(-c3ccco3)s2)cc1`, the inhibition was -1.13% (inactive).

For `COc1cccc(NC(=O)c2ccccc2SC)c1`, the inhibition was -2.44% (inactive).

Consider `O=C(O)CSc1nccc2ccccc12`, for which the inhibition is -3.99% (inactive).

As for `Cc1ccc(-c2nc(SCC(=O)Nc3ccccc3OC(F)F)c3c(C)c(C(=O)O)sc3n2)cc1`, the inhibition was 0.7% (inactive).

As to `Cc1ccccc1NC(=O)C(C)c1ccc(-c2ccccc2)c(F)c1` (stereo not drawn), the inhibition is 1.97% (inactive).

For `Cc1cccc(C)c1Nc1c(-c2ccccc2O)nc2ncccn12`, the inhibition was -0.27% (inactive).

Turning to `C=CCNC(=S)N/N=C/c1ccc(C)s1`, the inhibition is -12.8% (inactive).

On to `O=C(CNCCC1=CCCCC1)Nc1ccccc1N1CCCCCC1`, for which the inhibition was -0.35% (inactive).

With `COc1ccc(C(=O)c2oc3ccc(Br)cc3c2NC(C)=O)cc1`, the inhibition is -25.1% (inactive).

`Cn1c2ccc(F)cc2c2nnc(NN)nc21`: the inhibition is 3.58% (inactive).

With `COC(=O)c1noc(C)c1-c1ccnn1C(=O)c1ccc(Cl)cc1`, the inhibition is 14.2% (inactive).

Turning to `CC(C)(C)n1nnnc1C(c1cccs1)N(Cc1cccnc1)CC1CCCO1` (stereo not drawn), the inhibition was 45% (active).

Turning to `C=CCN(c1ccccc1C(=O)NCC(=O)OCC)S(=O)(=O)c1ccc(C)cc1`, the inhibition was -3.06% (inactive).

Consider `O=C(NCc1cccnc1)C(=O)Nc1nc(-c2ccccc2)cs1`, for which the inhibition is -0.27% (inactive).

Consider `Cc1cc(=O)[nH]c(SCC(=O)Nc2ccc(Br)cc2)n1`, for which the inhibition is 2.46% (inactive).

In the case of `CNC(=O)C(NC(=O)c1ccccc1)=C(C)C`, the inhibition is 0.73% (inactive).

Consider `COc1cc(C)nc(N2CCCC(C(=O)NCC(C)C)C2)n1` (stereo not drawn), for which the inhibition was 61.5% (active).

For `OC(CNCc1ccc2c(c1)OCO2)COc1ccccc1` (stereo not drawn), the inhibition was 2.06% (inactive).

For `Cc1nc(Cl)c2oc3ccccc3c2n1`, the inhibition is 42.9% (active).

For the compound `COc1cc(NS(=O)(=O)c2ccccc2)ccc1-n1nc(C)cc1C`, the inhibition was -1.07% (inactive).
